# Laboratory results published in PubChem BioAssay.
# The source made the active and inactive calls.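 Rule for the calls, unless noted: active = inhibition at or above 50% at 10 µM; inactive = inhibition below 50%.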
# Columns and labels:
# [1] = inhibitors of TNFa-induced NFkB p65 translocation, primary screen, imaging, HUVEC, MLSMR starter and 10KST1 sets (AID 438;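 active = inhibition above 20% together with a positive visual image hit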;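 note: compound added about 3h40 before a 20 min TNFalpha stimulation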;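 for inhibition: signal is the nuclear over cytoplasmic p65 intensity ratio per well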); conditions: HUVEC TNFa-induced p65 nuclear translocation; cell count: measured here: nuclei count (cytotoxicity indicator), at 2.08 µM; inhibition: at 2 µM, stronger effect = higher value, 0% TNFa-plus-vehicle, 100% no-TNFa wells
# [2] = reduction of polyQ htt aggregates in cells – imaging, exon1htt(103Q)mCFP cells, high-content imaging, primary screen (AID 483;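 active = visual image review flags a hit and inhibition of aggregation exceeds 20%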;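 note: compound exposure lasted 3 days before fixation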;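 for nuclei count: percent of the per-plate median nuclei count of sample wells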); conditions: exon1htt(103Q)mCFP cell line, aggregate imaging, at 2 µM; inhibition of aggregation: stronger effect = higher value; nuclei count: measured here: cell count, toxicity
# [3] = endothelial E-selectin expression blockers – imaging, HUVEC, immunofluorescence, MLSMR starter and 10KST1 sets, primary screen (AID 487;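 active = visually confirmed hit in the image check and inhibition above 20%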;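 for inhibition: signal is fraction of cell area covered by stained E-selectin grains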;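 for nuclei count: 100% = median nuclei count of all wells on the same plate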); conditions: HUVEC TNFalpha-induced E-selectin immunofluorescence imaging, at 2 µM; inhibition: stronger effect = higher value; nuclei count: measured here: cell number, toxicity
# [4] = target: Voltage-gated potassium channel subunit beta-2 (Rattus norvegicus) (UniProt P62483); experiment: inhibitors of rat Kvbeta2 reductase activity – biochemical, NADPH fluorescence, primary screen (AID 622;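 active = fluorescence slope higher than the sample average by over 3 SD, cut at about -0.22 in these data, passing the limit was not always enough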;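 note: slope of raw intensity against log time taken from 70 to 1610 s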); conditions: recombinant KvBeta, 4-cyanobenzaldehyde reduction, at 10 µM, stronger effect = higher value
# [5] = target: Voltage-gated potassium channel subunit beta-2 (Rattus norvegicus) (UniProt P62483); experiment: enhancers of rat Kvbeta2 NADPH turnover – biochemical, NADPH fluorescence, primary screen (AID 623;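 active = NADPH fluorescence slope more negative than the mean of all samples by about 3 SD, 99.7% confidence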;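 note: fluorescence intensity change per second fitted from 20 to 320 s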); conditions: Recombinant KvBeta, NADPH fluorescence decrease slope, 10 min; at 10 µM; stronger effect = lower value
# [6] = target: Alpha-2C adrenergic receptor (Homo sapiens) (UniProt P18825); experiment: compounds altering alpha2C-coupled GIRK flux – cell-based, HEK293 alpha2C/GIRK1/2, thallium flux, primary screen (AID 624;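 active = fluorescence slope after compound addition differing from the mean of all screened samples at 99.7% confidence, in either direction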;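 note: slope of fluorescence ratio to pre-addition baseline per second over 15 to 24 s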); conditions: thallium flux BTC fluorescence, at 10 µM, actives lie on both sides
# [7] = blockers of RIG-like receptor reporter activation – cell-based, Sendai virus stimulus, luciferase, 10K MLSCN set, TLR/RLR signaling modifier project, primary screen (AID 602276); conditions: HEK293 RL24 IRF3 luciferase reporter, at 10 µM, stronger effect = higher value;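 note: firefly luciferase from ISG56 promoter only with Renilla not read in this screen; 0% = Sendai virus plus DMSO and 100% = medium plus DMSO without virus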
# [8] = TLR3 IRF3 reporter activation blockers – cell-based, poly I:C stimulus, luciferase, 10K MLSCN set, primary screen (AID 602277;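 active = inhibition of the reporter signal at or above 50%; inactive = inhibition below 50%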); conditions: HEK293-TLR3 RL24 IRF3 luciferase reporter, at 10 µM, stronger effect = higher value
# Chain of Alpha-2C adrenergic receptor (Homo sapiens) (P18825 whole entry, looked up): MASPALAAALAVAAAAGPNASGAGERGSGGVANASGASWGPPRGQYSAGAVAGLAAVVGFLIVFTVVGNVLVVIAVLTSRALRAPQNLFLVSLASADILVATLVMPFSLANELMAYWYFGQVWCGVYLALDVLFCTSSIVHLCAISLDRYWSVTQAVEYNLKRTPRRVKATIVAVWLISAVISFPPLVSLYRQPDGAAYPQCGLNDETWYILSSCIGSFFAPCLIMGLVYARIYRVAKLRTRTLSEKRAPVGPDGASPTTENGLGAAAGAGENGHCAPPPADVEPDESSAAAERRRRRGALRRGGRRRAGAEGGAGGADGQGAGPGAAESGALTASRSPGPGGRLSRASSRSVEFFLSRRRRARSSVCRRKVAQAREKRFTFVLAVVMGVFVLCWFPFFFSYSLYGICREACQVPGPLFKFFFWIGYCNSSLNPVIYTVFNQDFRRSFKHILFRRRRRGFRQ
# Chain of Voltage-gated potassium channel subunit beta-2 (Rattus norvegicus) (P62483 whole entry, looked up): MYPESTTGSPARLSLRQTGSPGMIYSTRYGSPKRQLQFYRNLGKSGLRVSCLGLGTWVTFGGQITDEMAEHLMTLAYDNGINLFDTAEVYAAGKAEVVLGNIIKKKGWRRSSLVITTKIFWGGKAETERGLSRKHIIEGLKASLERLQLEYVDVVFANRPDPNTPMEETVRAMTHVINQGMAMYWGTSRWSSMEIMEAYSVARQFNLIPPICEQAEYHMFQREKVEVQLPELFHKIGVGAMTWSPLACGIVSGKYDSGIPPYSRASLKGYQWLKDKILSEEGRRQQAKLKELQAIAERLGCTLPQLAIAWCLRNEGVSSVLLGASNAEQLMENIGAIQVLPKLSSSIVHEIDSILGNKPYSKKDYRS
smiles,measurement,setting,value
CC(C)C(OC(=O)c1ccco1)C(=O)NCc1ccccc1 (stereo not drawn),cell count,[1],489
same,inhibition,[1],5% (inactive)
same,inhibition of aggregation,[2],-10.8% (inactive)
same,nuclei count,[2],108%
same,inhibition,[3],-122% (inactive)
same,nuclei count,[3],126%
same,fluorescence slope,[4],-0.443 (inactive)
same,NADPH fluorescence slope,[5],2.2e-05 (inactive)
same,slope,[6],0.00599 (inactive)
same,inhibition,[7],11.3% (inactive)
same,inhibition,[8],10.5% (inactive)
C=CC(O)(C#CCN(CC)CC)c1ccccc1 (stereo not drawn),cell count,[1],740
same,inhibition,[1],-36% (inactive)
same,inhibition of aggregation,[2],-18.5% (inactive)
same,nuclei count,[2],107%
same,inhibition,[3],-53.6% (inactive)
same,nuclei count,[3],110%
same,fluorescence slope,[4],-0.596 (inactive)
same,NADPH fluorescence slope,[5],-5e-05 (inactive)
same,slope,[6],0.0061 (inactive)
same,inhibition,[7],4.67% (inactive)
same,inhibition,[8],11.4% (inactive)
O=C(Cn1nc(Cc2cccnc2)c2ccccc2c1=O)NCC1CCCO1 (stereo not drawn),cell count,[1],461
same,inhibition,[1],6.1% (inactive)
same,inhibition of aggregation,[2],12.1% (inactive)
same,nuclei count,[2],69.2%
same,inhibition,[3],-96.1% (inactive)
same,nuclei count,[3],115%
same,fluorescence slope,[4],-0.553 (inactive)
same,NADPH fluorescence slope,[5],-2.6e-06 (inactive)
same,slope,[6],0.00713 (inactive)
same,inhibition,[7],11.5% (inactive)
same,inhibition,[8],29.9% (inactive)
CCOC(=O)/C=C1\CC(=O)Nc2nonc2N1,cell count,[1],330
same,inhibition,[1],-3.4% (inactive)
same,inhibition of aggregation,[2],2% (inactive)
same,nuclei count,[2],105%
same,inhibition,[3],-22.6% (inactive)
same,nuclei count,[3],118%
same,fluorescence slope,[4],-0.507 (inactive)
same,NADPH fluorescence slope,[5],-6.7e-05 (inactive)
same,slope,[6],0.00414 (inactive)
same,inhibition,[7],22% (inactive)
same,inhibition,[8],21.4% (inactive)
COC(=O)c1[nH]c2c(c1C)C(=O)CC(c1cc(OC)ccc1OC)C2 (stereo not drawn),cell count,[1],546
same,inhibition,[1],-4.2% (inactive)
same,inhibition of aggregation,[2],30.2% (inactive)
same,nuclei count,[2],81%
same,inhibition,[3],-36.2% (inactive)
same,nuclei count,[3],114%
same,fluorescence slope,[4],-0.573 (inactive)
same,NADPH fluorescence slope,[5],-1.2e-05 (inactive)
same,slope,[6],0.00652 (inactive)
same,inhibition,[7],38.3% (inactive)
same,inhibition,[8],21.5% (inactive)
CCOC(=O)C(NC(=O)OC(C)C)(Nc1nccs1)C(F)(F)F (stereo not drawn),cell count,[1],636
same,inhibition,[1],10.6% (inactive)
same,inhibition of aggregation,[2],-13.3% (inactive)
same,nuclei count,[2],98.7%
same,inhibition,[3],22.7% (inactive)
same,nuclei count,[3],108%
same,fluorescence slope,[4],-0.608 (inactive)
same,NADPH fluorescence slope,[5],-5.2e-07 (inactive)
same,slope,[6],0.00583 (inactive)
same,inhibition,[7],8.51% (inactive)
same,inhibition,[8],27.8% (inactive)
COc1ccccc1N1CCN(C(=O)C2CCCO2)CC1 (stereo not drawn),cell count,[1],405
same,inhibition,[1],2.5% (inactive)
same,inhibition of aggregation,[2],-0.1% (inactive)
same,nuclei count,[2],124%
same,inhibition,[3],-14.4% (inactive)
same,nuclei count,[3],102%
same,fluorescence slope,[4],-0.442 (inactive)
same,NADPH fluorescence slope,[5],-8.7e-05 (inactive)
same,slope,[6],0.0058 (inactive)
same,inhibition,[7],11.6% (inactive)
same,inhibition,[8],24.6% (inactive)
O=C(O)C1CCCN1C(=O)c1cccs1 (stereo not drawn),cell count,[1],367
same,inhibition,[1],-18.4% (inactive)
same,inhibition of aggregation,[2],-4.2% (inactive)
same,nuclei count,[2],105%
same,inhibition,[3],-53% (inactive)
same,nuclei count,[3],117%
same,fluorescence slope,[4],-0.487 (inactive)
same,NADPH fluorescence slope,[5],-7.9e-05 (inactive)
same,slope,[6],0.00489 (inactive)
same,inhibition,[7],5.87% (inactive)
same,inhibition,[8],10.7% (inactive)
